According to paper PMC5540273 (PLoS ONE, 2017):

Legend:
Settings in all cases: concentration: 1 μM, replicates: in singlicate; n = 1
[1] = system: NEK11
[2] = system: NEK1
[3] = system: NEK2
[4] = system: NEK3
[5] = system: NEK4
[6] = system: NEK5
[7] = system: NEK6
[8] = system: NEK7
[9] = system: NEK9
[10] = system: T1, NIK
T1 construct: gene MAP3K14
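Note: KINOMEscan kinase panel screen.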

SMILES	%Inh [1]	%Inh [2]	%Inh [3]	%Inh [4]	%Inh [5]	%Inh [6]	%Inh [7]	%Inh [8]	%Inh [9]	%Inh [10]
CNC(=O)c1ccccc1Nc1nc(Nc2ccc(N3CCOCC3)cc2)ncc1Cl.Cl [GSK1576028]	85%	86%	89%	93.3%	65%	100%	98.6%	98%	97.7%	36%
C[C@@H](Oc1cc(-n2cnc3cc(-c4ccnc(NCCS(C)(=O)=O)c4)ccc32)sc1C(N)=O)c1ccccc1Cl [GSK907232]	0%	72%	98.8%	3%	0%	89%	4%	12%	74%	0%
NCCCC(NC(=O)c1cc(Br)c(-c2ccnc3[nH]ccc23)s1)c1ccccc1.O=C(O)C(F)(F)F.O=C(O)C(F)(F)F (centres unmarked) [GSK1287544]	0%	74%	9%	0%	9%	88%	16%	0%	17%	16%
Cn1cc(-c2[nH]c3cc(NC(=O)[C@H](N)C4CCCCC4)cc4c3c2C=NNC4=O)cn1	89%	70%	21%	32%	0%	54%	2%	0%	11%	3%
Cl.Cl.NCC(C(=O)Nc1cc(Br)c(-c2ccnc3[nH]ccc23)s1)c1ccccc1 (centres unmarked) [GSK1269851]	0%	0%	15%	18%	15%	0%	0%	10%	9%	8%
CCS(=O)(=O)c1ccc(OC)c(Nc2nccc(-c3c(-c4cccc(NC(=O)c5c(F)cccc5F)c4)nn4ncccc34)n2)c1 [GSK326180]	0%	0%	4%	14%	6%	15%	0%	0%	10%	6%
COc1cc(Nc2nccc(-c3c(-c4cccc(NC(=O)c5c(F)cccc5F)c4)nn4ccccc34)n2)cc(OC)c1OC [GSK323521]	0%	8%	78%	0%	34%	22%	25%	33%	48%	19%
c1ccc(Oc2ccc(Nc3ccnc4cc(-c5ccc(CNCCN6CCOCC6)o5)ccc34)cc2)nc1 [GW567145]	45%	0%	0%	0%	0%	0%	0%	0%	13%	28%
CN(C)S(=O)(=O)c1cc(-c2ccc3nccc(-c4cccc(S(N)(=O)=O)c4)c3c2)cnc1N [GSK1669921]	0%	0%	34%	0%	10%	0%	0%	31%	32%	3%
CC(=O)Nc1nc2cnc(Nc3cc(NC(=O)c4cccc(C5(C#N)CC5)c4Cl)ccc3C)nc2s1	0%	0%	0%	18%	10%	0%	4%	7%	14%	0%
Nc1n[nH]c2cnc(-c3ccccc3)cc12 [SB-642124]	3%	0%	0%	79%	12%	96.5%	0%	0%	0%	10%
Cc1cccc(Nc2nc(N[C@H]3CCNC3)ncc2C(N)=O)c1.Cl [GSK2197149]	0%	50%	0%	7%	27%	8%	0%	0%	0%	20%
Fc1ccc(-c2ncn(C3CCNCC3)c2-c2ccnc(Oc3ccc(-c4ccccc4)cc3)n2)cc1 [SB-245391]	24%	36%	25%	13%	0%	4%	17%	0%	7%	31%
COc1cc(Nc2nccc(N3CCC(NC(=O)c4cc5ccccc5s4)C3)n2)cc(OC)c1OC (centres unmarked) [GSK1379760]	0%	35%	26%	11%	13%	99.5%	27%	37%	31%	4%
